Measurements published in PubChem BioAssay (NCATS).
Inconclusive results are not listed. Values without a mark were called inactive. The source made the active and inactive calls. Calls follow the shape of the dose curve; as a rule, active = well fitted cell-killing curve with a large enough effect; inconclusive = small, poorly fitted or top-dose-only effect, or effect the other way; inactive = no such curve, though single readings can be large or run the other way.

Assay: Cell Viability - LYMP2-004 (AID 966);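 also: plate controls were DMSO only for no effect and tetraoctylammonium bromide control for full effect; nearly all actives have a fitted effect of over 65% in size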
Conditions: LYMP2-004 lymphoblastoid cell viability, qHTS; series mostly up to 92.2 µM; activity change, negative = cytotoxicity: at the top concentration
In short: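 Luminescent ATP read-out (CellTiter-Glo, 30 min RT) after 24 hr compound exposure at 37 C; 2500 lymphoblastoid cells/well, complete medium. Decrease in ATP = cytotoxicity; AC50 from standard Hill model.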
With `COP(=S)(OC)Oc1ccc(SC)c(C)c1` the “activity change, negative = cytotoxicity” value was 16.1%. In the case of `CC(C)c1cccc(C(C)C)c1O`, the “activity change, negative = cytotoxicity” value is reported as 1.22%. For `C[C@]12CCC(=O)C=C1CC[C@@H]1[C@@H]2CC[C@]2(C)C(=O)CC[C@@H]12`, the outcome was “inactive”. In the case of `CCC(C)(C)c1ccc(O)cc1`, the “activity change, negative = cytotoxicity” value is reported as 27.6%. In the case of `C[C@]12CCC(=O)C=C1CC[C@@H]1[C@@H]2CC[C@@]2(C)[C@H]1CC[C@]2(C)O`, the “activity change, negative = cytotoxicity” value is reported as -11.3%. In the case of `CCCC(C)(COC(N)=O)COC(N)=O`, the “activity change, negative = cytotoxicity” value is reported as 16.5%. In the case of `CN1C[C@H](C(=O)N[C@]2(C)O[C@@]3(O)[C@@H]4CCCN4C(=O)[C@H](Cc4ccccc4)N3C2=O)C=C2c3cccc4[nH]cc(c34)C[C@H]21`, the “activity change, negative = cytotoxicity” value is reported as -61.3%. For `C[C@]1(O)CC[C@H]2[C@@H]3CCC4=CC(=O)CC[C@]4(C)[C@@]3(F)[C@@H](O)C[C@@]21C`, the “activity change, negative = cytotoxicity” value was -2.31%. With `COc1cc(OC)c(OC)cc1C=O` the “activity change, negative = cytotoxicity” value was 14.8%. For `CCOC(=O)CC(SP(=S)(OC)OC)C(=O)OCC` (stereo unspecified), the “activity change, negative = cytotoxicity” value was -3.69%. For `Clc1ccc(C(c2ccc(Cl)cc2)C(Cl)(Cl)Cl)cc1`, the “activity change, negative = cytotoxicity” value was -11.4%. In the case of `CC(C)NC(C)C`, the “activity change, negative = cytotoxicity” value is reported as 4.71%. For `Nc1ccccc1C(=O)O`, the “activity change, negative = cytotoxicity” value was 9.2%. In the case of `COC(=O)C(c1ccccc1)C1CCCCN1` (stereo unspecified), the “activity change, negative = cytotoxicity” value is reported as 0.0315%. In the case of `Nc1ccccc1`, the “activity change, negative = cytotoxicity” value is reported as 13.7%. In the case of `NCCc1ccc(O)cc1`, the “activity change, negative = cytotoxicity” value is reported as -0.126%. For `O=P1(N(CCCl)CCCl)NCCCO1` (stereo unspecified), the “activity change, negative = cytotoxicity” value was 17%.

Assay: Cell Viability - LYMP2-005 (AID 967);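 also: plate controls were DMSO only for no effect and 92 µM tetraoctylammonium bromide control for full effect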
Conditions: LYMP2-005 lymphoblastoid cell viability; series mostly up to 92.2 µM; activity change, negative = viability loss: at the top concentration
In short: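 qHTS viability screen in LYMP2-005 cells: 24 h at 37 C with compound, ATP luminescence via CellTiter-Glo, AC50 from Hill curves.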
In the case of `COP(=S)(OC)Oc1ccc(SC)c(C)c1`, the “activity change, negative = viability loss” value is reported as -31.4%. For `CC(C)c1cccc(C(C)C)c1O`, the “activity change, negative = viability loss” value was 20.9%. In the case of `C[C@]12CCC(=O)C=C1CC[C@@H]1[C@@H]2CC[C@]2(C)C(=O)CC[C@@H]12`, the outcome is reported as “inactive”. In the case of `CCC(C)(C)c1ccc(O)cc1`, the “activity change, negative = viability loss” value is reported as 47.1%. With `C[C@]12CCC(=O)C=C1CC[C@@H]1[C@@H]2CC[C@@]2(C)[C@H]1CC[C@]2(C)O` the “activity change, negative = viability loss” value was -5.41%. In the case of `CCCC(C)(COC(N)=O)COC(N)=O`, the “activity change, negative = viability loss” value is reported as 5.38%. In the case of `C[C@]1(O)CC[C@H]2[C@@H]3CCC4=CC(=O)CC[C@]4(C)[C@@]3(F)[C@@H](O)C[C@@]21C`, the “activity change, negative = viability loss” value is reported as -31.1%. With `COc1cc(OC)c(OC)cc1C=O` the “activity change, negative = viability loss” value was 7.03%. For `Clc1ccc(C(c2ccc(Cl)cc2)C(Cl)(Cl)Cl)cc1`, the “activity change, negative = viability loss” value was -14.2%. For `CC(C)NC(C)C`, the “activity change, negative = viability loss” value was 20.1%. For `COC(=O)C(c1ccccc1)C1CCCCN1` (stereo unspecified), the “activity change, negative = viability loss” value was 19.1%. With `Nc1ccccc1` the “activity change, negative = viability loss” value was 10.9%. For `NCCc1ccc(O)cc1`, the “activity change, negative = viability loss” value was -22%. In the case of `O=P1(N(CCCl)CCCl)NCCCO1` (stereo unspecified), the “activity change, negative = viability loss” value is reported as 10.6%.
